Experiment [1] concerns the target Death-associated protein kinase 1 (Homo sapiens) (UniProt P53355). The conditions noted are these: at 1 µM.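 Note: each value is a mean inhibition figure.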
Experiment [2] deals with T1, Serine/threonine-protein kinase DCLK2 (Homo sapiens) (UniProt Q8N568).
T1 sequence (whole entry): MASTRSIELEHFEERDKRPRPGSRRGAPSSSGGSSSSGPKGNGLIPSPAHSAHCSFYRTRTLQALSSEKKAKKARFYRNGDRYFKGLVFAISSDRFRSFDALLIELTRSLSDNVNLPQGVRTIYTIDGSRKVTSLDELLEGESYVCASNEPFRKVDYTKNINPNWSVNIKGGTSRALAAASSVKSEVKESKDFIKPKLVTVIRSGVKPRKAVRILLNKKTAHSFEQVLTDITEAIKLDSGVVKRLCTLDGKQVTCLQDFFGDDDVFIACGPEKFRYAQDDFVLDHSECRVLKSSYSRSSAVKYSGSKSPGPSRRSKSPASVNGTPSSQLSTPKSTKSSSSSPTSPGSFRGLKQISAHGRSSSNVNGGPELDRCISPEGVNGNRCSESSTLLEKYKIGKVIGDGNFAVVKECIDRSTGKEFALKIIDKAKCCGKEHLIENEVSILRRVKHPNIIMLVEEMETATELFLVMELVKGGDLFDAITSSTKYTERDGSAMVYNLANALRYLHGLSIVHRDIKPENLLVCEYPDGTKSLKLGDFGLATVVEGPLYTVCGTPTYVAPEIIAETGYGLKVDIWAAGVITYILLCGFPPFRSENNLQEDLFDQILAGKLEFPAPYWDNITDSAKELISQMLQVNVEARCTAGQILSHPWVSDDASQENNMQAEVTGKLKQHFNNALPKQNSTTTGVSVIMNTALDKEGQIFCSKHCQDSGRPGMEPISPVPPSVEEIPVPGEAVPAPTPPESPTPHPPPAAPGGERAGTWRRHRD
The following applies: at 0.1 µM.

Experiment [3] addresses T1, Serine/threonine-protein kinase DCLK2 (Homo sapiens). The following applies: at 1 µM.
Experiment [4] has as its target MAP kinase-activated protein kinase 2 (Homo sapiens) (UniProt P49137). The following applies: at 0.1 µM.
For experiment [5] the target is unchanged. The conditions noted are these: at 1 µM.
Experiment [6] concerns the target MAP kinase-activated protein kinase 3 (Homo sapiens) (UniProt Q16644). The following applies: at 0.1 µM.
Experiment [7] has the same target. The conditions noted are these: at 1 µM.
The target in experiment [8] is Serine/threonine-protein kinase MARK1 (Homo sapiens) (UniProt Q9P0L2). The conditions noted are these: at 0.1 µM.
Sequence of Serine/threonine-protein kinase MARK1 (Homo sapiens) (Q9P0L2 whole entry, looked up): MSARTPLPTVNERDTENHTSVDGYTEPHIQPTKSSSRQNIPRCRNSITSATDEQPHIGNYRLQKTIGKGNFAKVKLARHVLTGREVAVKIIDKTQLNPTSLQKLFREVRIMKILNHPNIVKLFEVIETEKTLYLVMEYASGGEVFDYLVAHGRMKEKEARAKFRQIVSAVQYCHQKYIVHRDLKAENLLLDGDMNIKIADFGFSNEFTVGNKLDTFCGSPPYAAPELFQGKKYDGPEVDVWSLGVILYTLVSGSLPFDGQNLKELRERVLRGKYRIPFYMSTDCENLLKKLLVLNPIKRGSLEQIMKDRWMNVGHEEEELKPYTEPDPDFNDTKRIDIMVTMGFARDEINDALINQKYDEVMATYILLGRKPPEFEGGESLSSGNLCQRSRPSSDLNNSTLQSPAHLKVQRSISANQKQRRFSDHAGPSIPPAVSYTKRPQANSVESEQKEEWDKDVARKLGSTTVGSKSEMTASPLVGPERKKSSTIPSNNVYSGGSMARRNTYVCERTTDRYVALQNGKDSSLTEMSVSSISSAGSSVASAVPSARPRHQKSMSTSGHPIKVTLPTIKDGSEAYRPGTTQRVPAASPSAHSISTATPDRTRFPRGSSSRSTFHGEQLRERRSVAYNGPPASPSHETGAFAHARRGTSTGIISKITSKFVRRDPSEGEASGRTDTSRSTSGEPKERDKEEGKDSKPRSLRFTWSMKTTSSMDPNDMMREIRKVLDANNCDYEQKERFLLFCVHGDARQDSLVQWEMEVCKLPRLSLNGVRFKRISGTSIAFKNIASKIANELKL
Experiment [9] shares this target. The following applies: at 1 µM.
For experiment [10], the target named is MAP/microtubule affinity-regulating kinase 3 (Homo sapiens) (UniProt P27448). The following applies: at 0.1 µM.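 Note: mean percent inhibition of MARK3 kinase activity, measured within the GSK PKIS screening panel.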
Sequence of MAP/microtubule affinity-regulating kinase 3 (Homo sapiens) (P27448 whole entry, looked up): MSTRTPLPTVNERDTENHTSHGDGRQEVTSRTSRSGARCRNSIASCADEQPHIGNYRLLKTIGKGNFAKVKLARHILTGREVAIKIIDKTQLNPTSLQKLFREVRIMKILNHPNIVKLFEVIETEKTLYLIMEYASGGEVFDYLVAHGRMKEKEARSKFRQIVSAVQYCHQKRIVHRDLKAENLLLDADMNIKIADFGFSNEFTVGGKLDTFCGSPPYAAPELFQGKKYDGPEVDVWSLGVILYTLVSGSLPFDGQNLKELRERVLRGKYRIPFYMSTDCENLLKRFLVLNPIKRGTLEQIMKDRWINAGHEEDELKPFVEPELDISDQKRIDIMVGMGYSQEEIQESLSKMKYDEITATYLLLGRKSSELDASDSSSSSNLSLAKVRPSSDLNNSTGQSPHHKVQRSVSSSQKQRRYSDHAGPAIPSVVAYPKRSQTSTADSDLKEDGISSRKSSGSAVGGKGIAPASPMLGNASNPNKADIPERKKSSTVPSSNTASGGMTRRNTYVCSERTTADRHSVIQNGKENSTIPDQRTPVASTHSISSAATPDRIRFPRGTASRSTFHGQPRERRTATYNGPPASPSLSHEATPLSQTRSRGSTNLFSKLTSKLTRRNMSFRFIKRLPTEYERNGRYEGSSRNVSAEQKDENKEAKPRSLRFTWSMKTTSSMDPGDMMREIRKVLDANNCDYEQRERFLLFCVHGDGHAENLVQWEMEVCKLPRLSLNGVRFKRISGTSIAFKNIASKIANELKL

Each structure is given as a SMILES string. Where “and” joins values, the source holds several entries; their conditions need not be identical. Equal values may be shown once.

Usually inhibition stands for the drop in the measured response relative to a control, in per cent.

Sequence of MAP kinase-activated protein kinase 3 (Homo sapiens) (Q16644 whole entry, looked up): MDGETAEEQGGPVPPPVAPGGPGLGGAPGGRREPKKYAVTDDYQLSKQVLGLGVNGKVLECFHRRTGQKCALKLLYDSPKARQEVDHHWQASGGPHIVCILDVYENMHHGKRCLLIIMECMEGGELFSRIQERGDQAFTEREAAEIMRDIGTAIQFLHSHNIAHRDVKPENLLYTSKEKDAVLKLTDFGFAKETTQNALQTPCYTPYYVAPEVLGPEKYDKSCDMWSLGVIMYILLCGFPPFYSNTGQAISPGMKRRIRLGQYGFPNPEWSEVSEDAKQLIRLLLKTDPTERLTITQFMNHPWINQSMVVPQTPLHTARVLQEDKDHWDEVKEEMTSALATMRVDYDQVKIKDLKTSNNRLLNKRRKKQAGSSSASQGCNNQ
Sequence of Death-associated protein kinase 1 (Homo sapiens) (P53355 whole entry, looked up): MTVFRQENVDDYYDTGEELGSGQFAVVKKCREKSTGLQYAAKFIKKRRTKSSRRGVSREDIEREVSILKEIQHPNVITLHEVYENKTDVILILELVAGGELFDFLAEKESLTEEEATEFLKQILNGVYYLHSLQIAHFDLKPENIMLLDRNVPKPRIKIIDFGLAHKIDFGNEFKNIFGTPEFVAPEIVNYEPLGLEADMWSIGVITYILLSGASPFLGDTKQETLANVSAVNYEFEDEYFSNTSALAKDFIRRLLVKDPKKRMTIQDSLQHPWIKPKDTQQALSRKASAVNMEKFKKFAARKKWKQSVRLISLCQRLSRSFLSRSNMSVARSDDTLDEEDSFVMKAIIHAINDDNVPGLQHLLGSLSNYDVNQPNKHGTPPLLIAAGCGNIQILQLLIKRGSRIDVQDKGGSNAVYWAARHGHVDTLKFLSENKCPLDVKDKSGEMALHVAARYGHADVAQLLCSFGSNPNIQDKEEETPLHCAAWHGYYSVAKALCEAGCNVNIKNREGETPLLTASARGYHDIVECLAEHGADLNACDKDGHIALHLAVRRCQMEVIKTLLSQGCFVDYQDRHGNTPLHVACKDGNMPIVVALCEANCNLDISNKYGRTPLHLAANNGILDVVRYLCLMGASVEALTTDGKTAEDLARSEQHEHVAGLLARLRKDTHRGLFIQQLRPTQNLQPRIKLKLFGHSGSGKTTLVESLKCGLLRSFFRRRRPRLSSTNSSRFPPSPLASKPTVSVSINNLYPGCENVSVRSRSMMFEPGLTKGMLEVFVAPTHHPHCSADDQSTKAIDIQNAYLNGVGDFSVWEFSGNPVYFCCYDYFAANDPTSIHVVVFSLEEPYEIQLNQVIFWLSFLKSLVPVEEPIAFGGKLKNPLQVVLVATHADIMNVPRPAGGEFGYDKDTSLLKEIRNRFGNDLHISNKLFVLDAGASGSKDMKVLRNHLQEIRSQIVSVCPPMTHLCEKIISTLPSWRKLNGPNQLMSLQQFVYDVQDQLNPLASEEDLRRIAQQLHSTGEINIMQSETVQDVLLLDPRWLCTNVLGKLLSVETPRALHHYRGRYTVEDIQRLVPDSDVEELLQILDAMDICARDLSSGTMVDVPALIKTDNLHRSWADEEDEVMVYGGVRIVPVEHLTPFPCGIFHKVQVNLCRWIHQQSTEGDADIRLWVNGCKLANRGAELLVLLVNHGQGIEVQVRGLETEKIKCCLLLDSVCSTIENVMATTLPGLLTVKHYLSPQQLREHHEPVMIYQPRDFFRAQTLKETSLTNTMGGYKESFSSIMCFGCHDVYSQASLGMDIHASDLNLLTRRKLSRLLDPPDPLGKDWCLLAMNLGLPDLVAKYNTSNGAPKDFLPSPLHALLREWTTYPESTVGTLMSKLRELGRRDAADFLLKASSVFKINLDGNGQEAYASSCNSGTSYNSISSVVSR
Sequence of MAP kinase-activated protein kinase 2 (Homo sapiens) (P49137 whole entry, looked up): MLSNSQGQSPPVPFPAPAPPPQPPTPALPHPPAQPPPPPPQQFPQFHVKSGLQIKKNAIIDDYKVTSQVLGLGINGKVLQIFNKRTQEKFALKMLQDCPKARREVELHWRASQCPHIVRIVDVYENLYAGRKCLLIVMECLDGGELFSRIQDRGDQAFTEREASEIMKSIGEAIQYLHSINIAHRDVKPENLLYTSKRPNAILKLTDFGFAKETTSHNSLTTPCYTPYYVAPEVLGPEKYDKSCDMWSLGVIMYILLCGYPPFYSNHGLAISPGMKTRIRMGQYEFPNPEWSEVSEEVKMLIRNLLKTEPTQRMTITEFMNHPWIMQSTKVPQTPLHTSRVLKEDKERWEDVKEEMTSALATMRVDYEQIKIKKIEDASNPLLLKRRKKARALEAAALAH

For the compound `CCCNc1cccc(-n2ncc3c(N/N=C/c4ccncc4)ncnc32)c1`, the inhibition in [1] is -8.41%; in experiment [2], 6.83%; in experiment [3] it was 2.98%; in experiment [4], -2.72%; in [5], -2.37%; in experiment [6] it was -5.26%. Further, the inhibition is -4.82% in experiment [7], 2.01% in experiment [8], 10.3% in experiment [9] and 3.4% in experiment [10].
Consider `NC(=O)c1ccc2c(-c3ccnc(NCCCO)n3)c(-c3ccc(F)cc3)nn2c1`, for which the inhibition in experiment [1] was found to be 15.1%; in experiment [2], 1.81%; in [3], 1.24%; in experiment [4], 5.03%; in [5], 5.02%; in [6], 39.7%. Besides, the inhibition in [7] stood at 43.4%; in [8] it was 4.33%; in [9] it was 4.69%; in experiment [10], 4.33%.
With `O=C(O[C@H]1CN[C@H](C#Cc2cc3ncnc(Nc4ccc(OCc5cccc(F)c5)c(Cl)c4)c3s2)C1)N1CCOCC1`, the inhibition in experiment [1] was -0.32%; in [2], 0.93%; in experiment [3], 0.57%; in experiment [4], -0.11%; in [5], 0.31%; in [6] it was -0.64%. In addition, the inhibition is -0.5% in experiment [7], 6.71% in [8], 5.07% in experiment [9] and 1.14% in experiment [10].
`CC1(C)CC(n2cnc(-c3ccc(F)cc3)c2-c2ccnc(N)n2)CC(C)(C)N1`: the inhibition in experiment [1] was -7.03%; in experiment [2], 2.01%; in [3], -7.74%; in [4], -2.49%; in [5], -2.73%; in [6], 21.4%. Also, the inhibition amounted to 26.4% in experiment [7], 1.88% in experiment [8], 0.57% in experiment [9] and 1.34% in [10].
In the case of `CCn1c(-c2nonc2N)nc2cncc(C(=O)NCCNC)c21`, the inhibition amounted to 0.19% in experiment [1]; 1.52% in [2]; 1.62% in [3]; 2.34% in experiment [4]; 1.53% in [5]; 3.52% in experiment [6]. For the same compound, the inhibition was found to be 3.94% in experiment [7], 1.84% in experiment [8], 14.9% in [9] and 1.81% in [10].
`COc1ccccc1-c1cc(/C=C2\C(=O)Nc3ncc(Br)cc32)cc(Br)c1O`: the inhibition in experiment [1] stood at 4.6%; in experiment [2] it was 0.85%; in experiment [3], 1.21%; in [4] it was 1.81%; in experiment [5], 1.69%; in experiment [6] it was 5.31%. For the same compound, the inhibition in experiment [7] worked out at 6.33%; in [8], 3.43%; in [9], 7.22%; in experiment [10], 3.34%.
Take `COc1cc(Nc2ncc(-c3ccccc3)o2)cc(OC)c1`: the inhibition in experiment [1] was -0.73%; in experiment [2], 1.65%; in experiment [3] it was 1.7%; in experiment [4], 2.4%; in experiment [5], 1.2%; in experiment [6], 3.76%. Moreover, the inhibition in experiment [7] turned out to be 3.61%; in experiment [8], 1.26%; in experiment [9], 4.72%; in experiment [10] it was 3.35%.
With `COc1ccc(Nc2ncc(-c3ccccc3)o2)cc1OC`, the inhibition is 1.47% in [1]; 0.15% in experiment [2]; 5.3% in [3]; -0.12% in [4]; -0.35% in experiment [5]; 0.05% in [6]. Also, the inhibition in experiment [7] came to 0.81%; in [8], 2.68%; in experiment [9], 20.4%; in [10], 4.59%.
As for `CN1CCC(n2cnc(-c3ccc(F)cc3)c2-c2ccnc(NCCO)n2)CC1`, the inhibition in experiment [1] came to 5.18%; in experiment [2] it was 1.63%; in experiment [3], 0.48%; in experiment [4], 2.06%; in [5], 2.43%; in experiment [6], 27.6%. For the same compound, the inhibition in experiment [7] stood at 37.2%; in experiment [8], 3.31%; in experiment [9], 7.7%; in experiment [10] it was 4.03%.
Turning to `NS(=O)(=O)c1ccc(N/N=C2\C(=O)Nc3ccc(C(=O)NCc4ccncc4)cc32)cc1`, the inhibition in experiment [1] is 4.92%; in experiment [2], 3.49%; in experiment [3], 0.04%; in experiment [4] it was 2.73%; in [5], 3.71%; in experiment [6], 4.05%. Besides, the inhibition is 2.16% in experiment [7], 7.5% in [8], 40.7% in experiment [9] and 4.2% in experiment [10].
Turning to `OCCCNc1nccc(-c2c(-c3ccc(F)cc3)nn3cc(C(F)(F)F)ccc23)n1`, the inhibition stood at 1.04% in [1]; 0.89% in experiment [2]; 2.29% in [3]; 0.94% in experiment [4]; 0.71% in experiment [5]; 30.2% in experiment [6]. Also, the inhibition in [7] was determined as 36.3%; in experiment [8], 0.69%; in experiment [9] it was 3.09%; in experiment [10] it was 0.94%.
On to `Nc1nccc(-c2c(-c3ccc(F)cc3)ncn2C2CCNCC2)n1`, for which the inhibition was -3.07% and -0.77% in experiment [1]; 1.18% and 0.52% in [2]; -2.79% and 3.76% in [3]; -1.56% and -0.23% in experiment [4]; -1.96% and -0.84% in [5]; 27.6% and 29.5% in experiment [6]. Further, the inhibition in experiment [7] is 34.1% and 34.6%; in experiment [8], -0.83% and 1.71%; in experiment [9], -0.5% and 1.51%; in experiment [10], -0.05% and -0.2%.
In the case of `CCOc1ccc2c(-c3ccnc(Nc4cc(OC)cc(C(F)(F)F)c4)n3)cnn2n1`, the inhibition is 1.23% in [1]; -0.5% in experiment [2]; 4.41% in [3]; 0.58% in experiment [4]; -0.09% in experiment [5]; 0.28% in experiment [6]. The inhibition in [7] was -1.31%; in experiment [8] it was -0.04%; in experiment [9] it was 2.77%; in experiment [10] it was -1.2%.
Take `Cc1c2ccc(N(C)c3ccnc(Nc4cccc(S(N)(=O)=O)c4)n3)cc2nn1C`: the inhibition is 3.66% in experiment [1]; -2.02% in [2]; -1.83% in experiment [3]; 2.01% in experiment [4]; 1.4% in [5]; 3.68% in experiment [6]. The inhibition came to 4.05% in [7], 4.13% in experiment [8], 7.61% in [9] and 5.31% in experiment [10].
Turning to `CCS(=O)(=O)c1ccc(OC)c(Nc2ncc(-c3cccc(F)c3)o2)c1`, the inhibition in experiment [1] stood at 7%; in [2] it was 1.71%; in [3], 1.48%; in experiment [4], 2.52%; in experiment [5], 3.2%; in [6], 7.02%. The inhibition in experiment [7] was 7.04%; in experiment [8], 1.75%; in [9] it was 4.44%; in [10], 3.77%.

Source of the values: ChEMBL document CHEMBL1961873, “Compounds: GSK PKIS; Assays: Nanosyn kinase panel” (2012).
